# Experimental data taken from PubChem BioAssay (NCI).
# Several values for one entry are separate records, joined by “and”; a condition that tells them apart may be missing. Equal values may be shown once. This is part of a sample that, as a whole, favours compounds with a hit. Of some 79,000 tested, about 15% had one in any assay. Unmarked numbers belong to inactive results. Activity calls are given as the source filed them. Cut-off read from the data, not from the text of the source: active = growth inhibition above about 70%; inactive = the rest.
# Test: NCI Yeast Anticancer Drug Screen. Data for the rad50 strain (AID 155);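 note: 0% = growth of vehicle-only cultures of the same strain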
# Conditions: S. cerevisiae rad50 strain growth inhibition, hits give high values
# Protocol: Growth inhibition of yeast strains with defined genetic alterations is measured as a screen for potential anti-cancer activity. Selected strains with alterations in DNA damage repair or cell cycle control were exposed to compounds and growth inhibition was measured relative to vehicle treated controls. The strain used in this assay is rad50
# [1] = at 5.0 µM (retest, dose inferred, filed as 0.5)
# [2] = at 50.0 µM (retest, dose inferred, filed as 5.0)
SMILES,growth inhibition [1],growth inhibition [2],growth inhibition (at 50.0 µM)
CCN(CC)CC(O)c1cc(-c2ccc(Cl)cc2)nc2cc(Cl)ccc12 (configuration not stated),2%,99% (active),98% (active)
CN(C)c1ccc(C(C#N)(c2ccccc2)c2ccc(N(C)C)cc2)cc1,35%,87% (active),39.3%
COc1ccc(C(OCC2OC(n3ccc(NC(=O)c4ccccc4)nc3=O)C(O)C2O)(c2ccccc2)c2ccccc2)cc1 (configuration not stated),56%,91% (active),68.7%
O=Nc1ccc2ccccc2c1O,-3%,64%,85.7% (active)
Cc1ccc(/C=N/Nc2cc(C)c3cccc(C)c3n2)s1,9%,94% (active),89.3% (active)
CCc1cccc(CC)c1N1C(=O)C=CC1=O,45%,78% (active),92.7% (active)
COC(=O)c1cc([N+](=O)[O-])cc([N+](=O)[O-])c1Cl,99% (active),99% (active),91.2% (active)
CC(C)=C1C=C2CC[C@@H]3[C@](C)(CCC[C@@]3(C)C(=O)O)[C@H]2CC1,-1%,93% (active),88.3% (active)
Cc1ccc(-c2c(C#N)c(-c3ccc(C)cc3)n(NS(=O)(=O)c3ccccc3)c(=O)c2C#N)cc1,30%,84% (active),–
CCCOC1N(c2ccc(C)cc2)NC(=O)C1(C)C (configuration not stated),86% (active),95% (active),83% (active)
Oc1ccc2ccccc2c1N=Nc1ccccn1,35%,91% (active),98.2% (active)
O=C(Nc1ccc(Cl)c(Cl)c1)OCc1ccco1,51%,68%,91.4% (active)
CN(C)CC(O)c1cc2ccccc2c2ccccc12 (configuration not stated),–,–,3.3% and -1.9%
OC1C(O)C2(c3ccccc3)OC1(c1ccccc1)c1ccccc12 (configuration not stated),–,–,13.2% and 7.35%
O=C(O)/C=C/c1cccc(Cl)c1,–,–,14.2% and -11.2%
CN(C)N=Nc1ccc(C(=O)O)cc1,–,–,27.6% and 12.6%
NCC1CCC(CN)CC1 (configuration not stated),–,–,-23.9% and -37.9%
[B]C(=O)NC(CC(C)C)C(=O)NC1c2ccsc2C(=O)C1O (configuration not stated) (tested in a mixture with another compound),–,–,3.05% and 4.2%
CCOC(=O)C(N)CS (configuration not stated),–,–,-1.35% and -31.1%
